{"source": "the OligoGym collection"}
{"biological_target": "SMC5", "test": "pooled miR-30 sensor sort-seq; sequence = guide strand", "conditions": "shRNA"}
{"sequence": "TTTCCTTTCTATAACATCTTGC", "sensor-assay potency score (higher = more potent)": 0.304}
{"sequence": "TATAAATCTGTTTTAATCGGGT", "sensor-assay potency score (higher = more potent)": -0.0428}
{"sequence": "TTCTATAACATCTTGCTTCTGT", "sensor-assay potency score (higher = more potent)": 0.581}
{"biological_target": "SMCP", "test": "pooled miR-30 sensor sort-seq; sequence = guide strand", "conditions": "shRNA"}
{"sequence": "TTGTCCTGAGTTTGCGGTGAGT", "sensor-assay potency score (higher = more potent)": -1.27}
{"sequence": "TTGGTCTCCAAACCACAGCACC", "sensor-assay potency score (higher = more potent)": -1.3}
{"sequence": "TTTTGACTGGCAGCACTGGTTC", "sensor-assay potency score (higher = more potent)": -0.818}
{"sequence": "TGACTGGCAGCACTGGTTCTGC", "sensor-assay potency score (higher = more potent)": -1.04}
{"sequence": "TTTGCTGGGCAGCATTTACTGT", "sensor-assay potency score (higher = more potent)": -0.976}
{"sequence": "TTTGGTGGGCAGCATTGACTGC", "sensor-assay potency score (higher = more potent)": -0.712}
{"sequence": "TTGGTGGGCAGCATTGACTGCC", "sensor-assay potency score (higher = more potent)": -0.359}
{"sequence": "TTGATTGCCTTTTGACTGGCAG", "sensor-assay potency score (higher = more potent)": 0.000564}
{"sequence": "TTGTGTTTTGGTGGGCAGCATT", "sensor-assay potency score (higher = more potent)": -1.54}
{"sequence": "TTTGCGGTGAGTTGGGCTCAGA", "sensor-assay potency score (higher = more potent)": -1.18}
{"sequence": "TAAGGGGTGAGACTTCAGGCTT", "sensor-assay potency score (higher = more potent)": -0.603}
{"sequence": "TCTAAACACAGGTCTAGCCTGA", "sensor-assay potency score (higher = more potent)": 0.141}
{"biological_target": "SMCR7L", "test": "pooled miR-30 sensor sort-seq; sequence = guide strand", "conditions": "shRNA"}
{"sequence": "TGACTTCTTCAAGTCTACCTGG", "sensor-assay potency score (higher = more potent)": -0.253}
{"sequence": "TTGTCTGTCTGACCCCTGCAGC", "sensor-assay potency score (higher = more potent)": -0.951}
{"sequence": "TTGCTCTAAGGCCACATCCTAG", "sensor-assay potency score (higher = more potent)": -1.5}
{"sequence": "TTCTACTCCAGGAACCGTGGTC", "sensor-assay potency score (higher = more potent)": 0.223}
{"sequence": "TACATTGCAATAAATACTGCAA", "sensor-assay potency score (higher = more potent)": 0.27}
{"sequence": "TTGCATTCAGCTTATCCTGTGT", "sensor-assay potency score (higher = more potent)": 0.0334}
{"sequence": "TTAAACATTCCTCCCCACCTTC", "sensor-assay potency score (higher = more potent)": -0.361}
{"sequence": "TATGTCCACAGCAGCTTGCTTG", "sensor-assay potency score (higher = more potent)": -1.35}
{"sequence": "TAAGTAGCTGATAAGTCCCCTC", "sensor-assay potency score (higher = more potent)": -0.665}
{"sequence": "TAGCCAAGTGTATCTAACGGAG", "sensor-assay potency score (higher = more potent)": -1.24}
{"sequence": "TTCTCCTGCAGGGACATGCGGA", "sensor-assay potency score (higher = more potent)": -1.36}
{"sequence": "AAACATGCTATCACAGCTCTTC", "sensor-assay potency score (higher = more potent)": 0.268}
{"biological_target": "SMYD2", "test": "pooled miR-30 sensor sort-seq; sequence = guide strand", "conditions": "shRNA"}
{"sequence": "TACAGCTCTGACTTCTGCCAGG", "sensor-assay potency score (higher = more potent)": -0.948}
{"sequence": "TTTGCCGTGAGCTACTTCCATG", "sensor-assay potency score (higher = more potent)": -1.61}
{"sequence": "TAGTCTTACAGTCTCCGAGGGA", "sensor-assay potency score (higher = more potent)": -0.703}
{"sequence": "TTAACCGGTCATTTCTATCTTC", "sensor-assay potency score (higher = more potent)": 0.511}
{"sequence": "TTTTCTGTCCATATTGCAGGGC", "sensor-assay potency score (higher = more potent)": -0.2}
{"sequence": "TTACTGTCCTCAAACACAGAGC", "sensor-assay potency score (higher = more potent)": -0.927}
{"sequence": "TACAGGAGATCAATATAGCTGG", "sensor-assay potency score (higher = more potent)": -0.203}
{"sequence": "TAACATATGAAACCATGCCATT", "sensor-assay potency score (higher = more potent)": -1.62}
{"sequence": "TTGACCGTGAGCACGTAGGCAT", "sensor-assay potency score (higher = more potent)": -0.166}
{"sequence": "TTAAGGTTTCTGAACTAAGTGT", "sensor-assay potency score (higher = more potent)": -0.419}
{"sequence": "TAGGTCACAATGACATTGGGGC", "sensor-assay potency score (higher = more potent)": 0.446}
{"sequence": "TTATCCTTGTCCTTGGTGGTAC", "sensor-assay potency score (higher = more potent)": -0.716}
